# Compounds without any hit were thinned out: in the full panel of roughly 83,000, 20% have a hit.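 Percent growth is the endpoint: 0 to 100 indicates growth inhibition (40 means 60% inhibition), 0 means no net growth, and negative values indicate cell death.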 Values without a mark were called inactive. The source made the active and inactive calls. The calls were made as follows: active = growth percent below 10; inactive = the rest.
# Tested on: HL-60(TB) leukemia
# Experiment: NCI-60 one-dose screen, 48 h (100 = growth as untreated, 0 = no growth, -100 = all killed)
# Conditions: 10 µM unless noted
row,SMILES,growth
1,CC1O[C@@H]2C[C@@](O)([C@H]1O)n1c3ccccc3c3c4c(c5c6ccccc6n2c5c31)C(=O)NC4=O (stereo partly drawn),66.6%
2,COc1ccc(Cl)c(Nc2nc3ccccc3nc2NS(=O)(=O)c2cccc(NC(=O)C(C)(C)N)c2)c1,32.6%
3,CC[C@H](C)C(=O)O[C@H]1CCC=C2C=C[C@H](C)[C@H](CC[C@@H]3CC=CC(=O)O3)[C@H]21,-0.21% (active)
4,COc1cc(C#N)cc(OC)c1OCCN(CCOc1c(OC)cc(C#N)cc1OC)S(=O)(=O)c1ccc(C)cc1,102%
5,CN1CCN(c2cc(Nc3cc(C4CC4)[nH]n3)nc(Nc3ccc(CC(=O)NCc4cccc(F)c4)cc3)n2)CC1,19.9%
6,COc1ccc(N2CCN(Cc3cc(C(=O)/C=C/c4c[nH]c5ccccc45)ccc3O)CC2)cc1,99.9%
7,COc1ccc2nc3c(cc2c1)C(=O)CC(C(F)(F)F)C3 (stereo not drawn),-15.1% (active)
8,O=S(=O)(NCCCNc1cc(-c2cn(-c3ccccc3)nc2-c2cccc(O)c2)ccn1)c1ccc(Br)cc1,-13.1% (active)
9,CCOC(=O)C1=C(c2ccccc2)N=C2SC=C(c3ccc(Cl)cc3)N2C1c1ccc(Cl)cc1 (stereo not drawn),52.6%
10,Nc1nc(Cl)c2[nH]cnc2n1,89.5%
11,O=C(NCCN1CCCC1)n1cc(-c2ccncc2)c(-c2cc(O)cc(Cl)c2)n1,95%
12,Cc1cc(Cl)ccc1Nc1nc(C(F)(F)F)ccc1C(=O)N/N=C/c1ccc([N+](=O)[O-])cc1,-24.1% (active)
13,COc1ccccc1/C=N/NC1=NC2C(N1)N(C)C(=O)N2C (stereo not drawn),107%
14,COc1cccc2cc(N(C)c3ncnc4ccccc34)ccc12,-29.1% (active)
15,Nc1c(C(=O)Nc2ccnc3ccccc23)sc2nc3c(cc12)CN(Cc1ccccc1)CC3,32.7%
16,COc1cc(/C=C/c2ccc3c(Br)cc(Br)c(O)c3n2)ccc1O,-47.3% (active)
17,Cn1c(=O)c2[nH]c(CC(=O)O)nc2n(C)c1=O,110%
18,O=C(Nc1ccc(Cl)cc1)N1CCN(c2ccc3nncn3n2)CC1,-65.2% (active)
19,CCOC(=O)Nc1ccc2c3c(cccc13)-c1ccccc1-2,6.94% (active)
20,COc1ccc(/C=N/NC(=O)c2cnn(CC(O)Cc3ccccc3)c2N)cc1OC1CCCC1 (stereo not drawn),105%
21,NCCCN,98.8%
22,CN(C)c1ccc(/C=N/Nc2nnc3n2N=C(c2ccc(Cl)cc2)CS3)cc1,91.4%
23,CC1Cc2c(ncn3c(-c4ccc(F)cc4)nnc23)N(C)c2ccccc21 (stereo not drawn),91.2%
